Test results: PubChem BioAssay (NCI)
The panel holds about 83,000 compounds, 20% with a hit somewhere; the sample as a whole holds those more often.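 Negative percent growth values reflect cell death: -40 means 40% of the cells present at the start died, and -100 means all died.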 Unmarked numbers belong to inactive results. The source made the active and inactive calls. Rule for the calls: active = growth percent below 10; inactive = the rest.

How the values were obtained:
Experiment in all cases: NCI-60 one-dose screen, 48 h (100 = growth as untreated, 0 = no growth, -100 = all killed)
Details in all cases: 10 µM unless noted
EKVX NSCLC = system: EKVX NSCLC
SN12C renal = system: SN12C renal
UO-31 renal = system: UO-31 renal
TK-10 renal = system: TK-10 renal
ACHN renal = system: ACHN renal
CAKI-1 renal = system: CAKI-1 renal
A498 renal = system: A498 renal
CCRF-CEM leukemia = system: CCRF-CEM leukemia
MOLT-4 leukemia = system: MOLT-4 leukemia
SR leukemia = system: SR leukemia
RPMI-8226 leukemia = system: RPMI-8226 leukemia
OVCAR-8 ovarian = system: OVCAR-8 ovarian
OVCAR-4 ovarian = system: OVCAR-4 ovarian
SK-OV-3 ovarian = system: SK-OV-3 ovarian
IGROV1 ovarian = system: IGROV1 ovarian
OVCAR-3 ovarian = system: OVCAR-3 ovarian
HS 578T breast = system: HS 578T breast
NCI/ADR-RES ovarian = system: NCI/ADR-RES ovarian
OVCAR-5 ovarian = system: OVCAR-5 ovarian

| Structure (SMILES) | growth (EKVX NSCLC) | growth (SN12C renal) | growth (UO-31 renal) | growth (TK-10 renal) | growth (ACHN renal) | growth (CAKI-1 renal) | growth (A498 renal) | growth (CCRF-CEM leukemia) | growth (MOLT-4 leukemia) | growth (SR leukemia) | growth (RPMI-8226 leukemia) | growth (OVCAR-8 ovarian) | growth (OVCAR-4 ovarian) | growth (SK-OV-3 ovarian) | growth (IGROV1 ovarian) | growth (OVCAR-3 ovarian) | growth (HS 578T breast) | growth (NCI/ADR-RES ovarian) | growth (OVCAR-5 ovarian) |
| --- | --- | --- | --- | --- | --- | --- | --- | --- | --- | --- | --- | --- | --- | --- | --- | --- | --- | --- | --- |
| S=c1[nH]cccc1-c1nnc2n1Nc1nc3ccc(Cl)cc3cc1CS2 | 93.1% | 102% | 79.6% | 111% | 101% | 81.8% | 107% | 100% | 92.3% | 85.6% | 98.1% | 102% | 101% | 94.3% | 90.1% | 105% | 89.3% | 99.3% | – |
| CC(=O)OCC(=O)[C@@]1(O)CC[C@H]2[C@@H]3CC(=C(Br)Br)C4=CC(=O)CC[C@]4(C)[C@H]3C(=O)C[C@@]21C | 90.1% | 93.6% | 68.3% | 91.2% | 94.1% | 81.7% | 79.5% | 83.3% | 93.1% | 115% | 87% | 92.9% | 96.1% | 72.9% | 96% | 98.6% | 90.8% | 89.5% | 102% |
| NC(=O)C1(N2CCCCC2)CCN(CCCC(=O)c2ccc(F)cc2)CC1 | 59.2% | 43.3% | 88.9% | 88.2% | 90.9% | 91.7% | 32.8% | 0.142% (active) | 26.8% | 11.4% | 29.5% | 51.1% | 59.8% | 30.8% | 62.6% | -14.7% (active) | -2.41% (active) | 100% | 72.7% |
| Cc1c([N+](=O)[O-])cc(C(C)(C)C)cc1[N+](=O)[O-] | – | 99.7% | 98.7% | 102% | 104% | 98% | 93.8% | 106% | 95.9% | 106% | 112% | 98.6% | 115% | 92.3% | 112% | – | 99.5% | 103% | 91.1% |
| COc1cccc(NC(=O)c2cccc(-c3cc(=O)c4c(OC)c(OC)c(OC)cc4o3)c2)c1 | 81.3% | 62.3% | 31.6% | 78.8% | 62.5% | 74.7% | – | 40.5% | 48.5% | 41.9% | 17% | 47% | 62.6% | 109% | 53.3% | 66.6% | 46.2% | 64.8% | 90.1% |
| O=C(CCN1CCCC1)Nc1ccc2c(Nc3ccccc3)c3ccccc3nc2c1 | 59.3% | 13.3% | -28.3% (active) | 1.74% (active) | 1.77% (active) | -11.9% (active) | – | -8.84% (active) | -4.75% (active) | -14.9% (active) | -27.3% (active) | 7.5% (active) | -4.97% (active) | 23.8% | 13.5% | -25% (active) | 32.2% | 47.1% | 20% |
| c1ccc(CCSc2ncnc3nc[nH]c23)cc1 | 73.4% | 86.5% | 84.4% | 122% | 90.7% | 86.7% | 86.3% | 92.6% | 92.4% | 52.8% | 82.1% | 66.9% | 84.8% | – | – | – | 100% | 99.2% | 114% |
| C=C(C)[C@@H]1CC[C@]2(C(=O)NCC(=O)OC)CC[C@]3(C)[C@H](CC[C@@H]4[C@@]5(C)Cc6c([nH]c7ccccc67)C(C)(C)[C@@H]5CC[C@]43C)[C@@H]12 | 71.5% | 70.9% | 65.1% | 89.3% | 60.5% | – | – | 57.2% | 40.9% | 47% | 53.2% | 85.4% | 66.5% | 84.5% | 85.1% | 64.6% | 95% | 91% | 100% |
| COc1ccc(-c2c(-c3ccccc3)noc2N)cc1OC | – | 105% | 91.5% | 111% | 133% | 110% | 123% | 98.1% | 99.3% | 76.6% | – | 100% | 113% | 107% | 113% | 117% | 148% | 104% | 117% |
| CCN1C(=O)/C(=c2\sc3n(c2=O)NC2C(N=3)N(CC)C(=O)N2CC)c2ccccc21 (stereo not given) | 60.4% | 43.8% | 48.9% | 83.3% | 49.3% | 42.1% | -17.8% (active) | – | 58.9% | 22.7% | 64.9% | 46.5% | 46% | 70.2% | 41.6% | – | 37% | 12.1% | 53.8% |
| Cc1ccc(C2CC(c3cccc(Nc4ccncc4)c3)=NN2c2cc(Cl)cc(Cl)c2)cc1 (stereo not given) | 77.3% | 52.4% | 51.8% | 72.7% | -61.9% (active) | -38.8% (active) | 77.6% | 7.28% (active) | 1.74% (active) | 1.17% (active) | 16.1% | -36.5% (active) | 15% | 83.4% | 15.3% | 61.7% | 62.6% | 52.1% | 71.1% |
| COc1cccc(/C=C2\COc3ccc(-c4ccccc4)cc3C2=O)c1 | 99.9% | 31.4% | -38.1% (active) | -5.26% (active) | 46.8% | 50.8% | 45.6% | -32.7% (active) | -28.2% (active) | – | -31.4% (active) | 3.02% (active) | 65.2% | 74.3% | 4.34% (active) | -44% (active) | -9.75% (active) | 5.38% (active) | 49.6% |
| C=CCn1c(SCC(=O)Nc2ccc(C(=O)/C=C/c3cc(OC)c(OC)c(OC)c3)cc2)nnc1-c1cc(-c2ccc(S(C)(=O)=O)cc2)nc2ccccc12 | 90.9% | 88.5% | 78.4% | 159% | 91.9% | 77.3% | – | 35% | 56.3% | 13.9% | -5.82% (active) | 68.6% | 94.5% | 127% | 72.8% | 85.9% | 95.3% | – | 112% |
| CC(=O)O[C@H]1CC[C@@]2(C)[C@@H](CC[C@@H]3[C@@H]2CC[C@@]2(C)[C@H]3CC[C@]2(O)C(C)=O)C1 | 87.1% | 96.4% | 92.7% | 99.2% | 88.6% | 99.3% | 90% | 98.9% | 97.6% | 91.8% | 88.1% | 109% | 102% | 103% | 99.7% | 108% | 97.2% | 96% | 97.7% |
| COc1cc2nc(-c3ccc(-c4nn[nH]n4)cc3)[nH]c(=O)c2cc1OC | 108% | 140% | 86.3% | 246% | 111% | -1.66% (active) | 147% | 114% | 95.5% | 97.8% | 81.8% | 105% | 115% | 108% | 108% | 112% | 110% | 101% | 99.4% |
| O=c1[nH]nc(-c2ccc(Cl)cc2)cc1Cc1cccc([N+](=O)[O-])c1 | 39.8% | 89.1% | 71.7% | 147% | 98.3% | 80.8% | 106% | -7.68% (active) | 5.84% (active) | -44.9% (active) | 51.6% | 101% | 80% | 88.8% | 82.4% | 101% | 49.1% | 101% | 107% |
| O=CNc1cc(Cl)cc(Cl)c1 | 96.7% | 95.9% | 90.1% | 101% | – | 92.3% | – | 101% | 97.5% | 90.3% | 99.1% | 99.8% | 113% | 115% | 103% | 123% | 111% | 108% | 97.5% |
| CN1C(=O)N(C)C2NC(N/N=C/c3ccccc3)=NC21 (stereo not given) | 98.7% | 98.5% | 92.7% | 100% | 102% | 88.8% | 95.4% | – | 103% | 117% | 138% | 102% | 103% | 115% | 102% | 106% | 94.7% | 104% | – |
| CC(=O)Nc1ccc(C(=O)Nc2cc(-c3ccccc3)ccc2N)cc1 | 71.4% | 84.2% | 48.7% | 59.5% | 54.8% | 47.5% | 83.9% | 80.1% | 64.8% | 39.4% | 83.6% | 54.9% | 76.7% | 67.9% | 94% | 75.2% | 92% | 42.9% | 60.5% |
